Measured values reported in PubChem BioAssay (Tox21).
Results filed as inconclusive are left out. Calls of active or inactive are those of the source. Unless noted, calls come from the whole dose curve; as a rule, active = well fitted curve in the direction sought with a large enough effect in the repeat runs; inconclusive = weak or mixed curves; inactive = no such curve, though single readings can be large; an effect the other way counts as inactive or inconclusive.

Legend:
[1] = target: Thyrotropin receptor (Homo sapiens) (UniProt P16473); test: qHTS assay to identify small molecule antagonists of the thyroid stimulating hormone receptor (TSHR) signaling pathway (AID 1259385; calls by dose curve; note: nearly all actives have a fitted effect of over 20% in size)
Procedure, shortened: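 TSHR-HEK293 cells were plated and held 18 h at 37C/5% CO2, then given compound plus Ro20-1724 and stimulated with TSH at 1.5 ng/mL final. After 30 min at room temperature, cAMP was detected with cAMP-d2/anti-cAMP-cryptate (1 h) by fluorescence.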

[2] = qHTS assay to identify small molecule agonists of the estrogen receptor alpha (ER-alpha) signaling pathway in the presence of an antagonist - cell viability counter screen (AID 1259386);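 note: series mostly up to about 92 µM; cells exposed to compounds for 22 h at 37 °C before the viability read; nearly all actives have a fitted effect of over 30% in size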
Procedure, shortened: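 Using estrogen-depleted VM7Luc4E2 cells, the 15-concentration compound series was applied together with 10.0nM ICI-182,780 and incubated 22hr at 37C/5% CO2. Cell viability was then scored by CellTiter-Fluor.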

[3] = target: Progesterone receptor (Homo sapiens) (UniProt P06401); test: qHTS assay to identify small molecule antagonists of the progesterone receptor (PR) signaling pathway (AID 1346795; active = well fitted inhibition curve with a large enough effect in the signal ratio in the repeat runs, not every such curve was filed as active; the % refers to the signal ratio; note: potency is the fitted concentration of half-maximal effect)
Procedure, shortened: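 Screening used a GripTite HEK293T line with PR-responsive UAS-beta-lactamase. Cells were challenged with compound in the presence of 1 nM R5020 final for 16 hr at 37C; B/G FRET substrate, 2 hr room temperature, fluorescence.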

[4] = qHTS assay to identify small molecule antagonists of the progesterone receptor (PR) signaling pathway - cell viability counter screen (AID 1346798); note: series mostly up to about 92 µM; nearly all actives have a fitted effect of over 50% in size
Procedure, shortened: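 Measures cytotoxicity in parallel with the PR antagonist reporter read: HEK293T PR-UAS-bla cells get compound and R5020 for 16 hr, and remaining viable cells are quantified by CellTiter-Glo luminescence.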

[5] = qHTS assay to identify small molecule antagonists of the TGF-beta/Smad signaling pathway - cell viability counter screen (AID 1346824); note: nearly all actives have a fitted effect of over 50% in size
Procedure, shortened: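 SBE-bla HEK 293T cells were plated overnight at 37 C, then given compounds in DMSO plus TGF-beta1 (added as 0.25 ng/mL solution) for 5 hr. After the bla read, CellTiter-Glo was added to the same wells and luminescence read after 30 min at room temperature.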

[6] = qHTS assay to identify small molecule agonists of the TGF-beta/Smad signaling pathway - cell viability counter screen (AID 1346829); note: top concentration of the series differs between compounds; nearly all actives have a fitted effect of over 45% in size
Procedure, shortened: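 Compound-treated SBE-bla HEK 293T cells (5 hr, 37 C) were assessed for viability with CellTiter-Glo in parallel with the reporter read.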

[7] = qHTS assay to identify small molecule agonists of the TGF-beta/Smad signaling pathway (AID 1346859; active = well fitted activation curve with a large enough effect in the signal ratio in the repeat runs, not every such curve was filed as active; the % refers to the signal ratio; note: series mostly up to about 77 µM)
Procedure, shortened: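 Beta-lactamase reporter activity downstream of Smad binding elements was measured in stably transfected HEK 293T cells; compounds were incubated for 5 hr, substrate for 2 hr at room temperature.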

[8] = target: Thyrotropin-releasing hormone receptor (Homo sapiens) (UniProt P34981); test: qHTS assay to identify small molecule antagonists of the thyrotropin-releasing hormone receptor (TRHR) signaling pathway (AID 1346877; active = well fitted inhibition curve with a large enough effect in the repeat runs, not every such curve was filed as active; note: series mostly up to about 51 µM)
Procedure, shortened: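 Calcium signal in dye-loaded TRHR/HEK293 cells; compounds added 5 min before TRH (1 nM final); fluorescence monitored 3 min at 1 s steps.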

[9] = target: Thyrotropin-releasing hormone receptor (Homo sapiens) (UniProt P34981); test: qHTS assay to identify small molecule agonists of the thyrotropin-releasing hormone receptor (TRHR) signaling pathway (AID 1346891; calls by dose curve;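 note: HEK293 cells expressing TRHR with calcium dye readout; series mostly up to about 58 µM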)
Procedure, shortened: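 Overnight-plated (18 h, 37 °C, 5% CO2) TRHR-Hek293 cells; 2 h calcium dye at 37 °C; compound in DMSO; 3-min kinetic fluorescence read.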

[10] = Caspase-3/7 induction in HepG2 cells by small molecules, qHTS assay (AID 1346978); note: nearly all actives have a fitted effect of over 15% in size
Procedure, shortened: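 Wild-type HepG2 cells (2,000/well) were settled 5 h at 37 C, 5% CO2, then exposed to compounds in DMSO for 17 h. Caspase-3/7 activity was read by luminescence 30 min after adding Caspase-Glo 3/7 reagent at room temperature.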

[11] = Caspase-3/7 induction in CHO-K1 cells by small molecules, qHTS cell viability counter screen (AID 1346979); note: nearly all actives have a fitted effect of over 35% in size; note: potency is the fitted concentration of half-maximal effect
Procedure, shortened: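 Multiplexed with Caspase-Glo 3/7 in CHO-K1 cells, this counter screen added CellTiter-Fluor after 16hr of compound exposure and recorded fluorescence 1hr later.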

[12] = Caspase-3/7 induction in CHO-K1 cells by small molecules, qHTS assay (AID 1346980); note: nearly all actives have a fitted effect of over 15% in size
Procedure, shortened: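 Wild-type cells were seeded at 1,500 per well and settled 5 hr at 37 C, 5% CO2, then exposed to DMSO-dissolved compounds for 17 hr. Caspase-Glo 3/7 reagent was added, and luminescence was read after 30min at room temperature.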

[13] = target: Progesterone receptor (Homo sapiens) (UniProt P06401); test: qHTS assay to identify small molecule agonists of the progesterone receptor (PR) signaling pathway (AID 1346784; calls by dose curve; note: nearly all actives have a fitted effect of over 30% in size)
Procedure, shortened: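 Seed PR-UAS-bla HEK 293T cells (2% charcoal-stripped FBS), incubate 6 hr at 37C; add compounds in DMSO, 16 hr at 37C; add LiveBLAzer B/G substrate, 2 hr RT; read fluorescence intensity.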

[14] = qHTS assay to identify small molecule agonists of the progesterone receptor (PR) signaling pathway - cell viability counter screen (AID 1346799; calls by dose curve; note: nearly all actives have a fitted effect of over 45% in size; note: potency is the fitted concentration of half-maximal effect)
Procedure, shortened: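 Using the same plates as the PR reporter screen, HEK293T PR-UAS-bla cells received compounds for 16 hr at 37C and were then lysed with CellTiter-Glo; luminescence was read 30 min later at room temperature.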

[15] = Human pregnane X receptor (PXR) small molecule agonists, qHTS cell viability counter screen (AID 1346977); note: nearly all actives have a fitted effect of over 50% in size
Procedure, shortened: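 After a 5hr pre-incubation, PXR-Luc HepG2 cells received compounds plus positive control in DMSO and were kept 24hr at 37C. Cell viability was quantified by fluorescence from CellTiter-Fluor added for the final hour.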

[16] = target: Nuclear receptor subfamily 1 group I member 2 (Homo sapiens) (UniProt O75469); test: Human pregnane X receptor (PXR) small molecule agonists, qHTS assay (AID 1346982); note: nearly all actives have a fitted effect of over 35% in size; note: potency is the fitted concentration of half-maximal effect
Procedure, shortened: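 Tox21 qHTS; PXR-Luc HepG2; compounds pinned from DMSO; 24 hr, 37 C; ONE-Glo luciferase detection, 30 min room temperature.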

[17] = Caspase-3/7 induction in HepG2 cells by small molecules, qHTS cell viability counter screen (AID 1346981); note: nearly all actives have a fitted effect of over 30% in size; note: potency is the fitted concentration of half-maximal effect
Procedure, shortened: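 After a 5-hr attachment period at 37 C and 5% CO2, wild-type HepG2 cells received compounds in DMSO. Sixteen hours later CellTiter-Fluor was dispensed and the fluorescent signal quantified after a further hour.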

[18] = target: Nuclear receptor subfamily 1 group I member 2 (Rattus norvegicus) (UniProt Q9R1A7); test: Rat pregnane X receptor (rPXR) activation by small molecules, qHTS assay (AID 1346983); conditions: rPXR luciferase reporter cells, One-Glo luminescence, 24 h; hits give high values; note: nearly all actives have a fitted effect of over 20% in size
Procedure, shortened: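 Cell-based rPXR luciferase reporter assay, 2,000 cells per well, rested 5hr at 37 C before compound addition in DMSO, then 24 hr at 37 C. One-Glo reagent was added and luminescence read after 30 min at room temperature.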

[19] = target: Nuclear receptor subfamily 1 group I member 2 (Homo sapiens) (UniProt O75469); test: Human pregnane X receptor (PXR) activation by small molecules, qHTS assay (AID 1346985); note: nearly all actives have a fitted effect of over 40% in size; note: potency is the fitted concentration of half-maximal effect
Procedure, shortened: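 DPX-2 cells (HepG2 co-transfected with a PXR response element and a CYP3A4-promoter luciferase construct) were seeded at 2,000 per well, rested 5 hr at 37C, then exposed to DMSO-dissolved compounds for 24 hr. Activation was read as luciferase luminescence.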

[20] = target: Nuclear receptor subfamily 1 group I member 2 (Homo sapiens) (UniProt O75469); test: CYP3A4 induction through human pregnane X receptor (PXR) by small molecules, qHTS assay (AID 1346984); note: nearly all actives have a fitted effect of over 40% in size
Procedure, shortened: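 Cells (DPX-2; HepG2 with PXR element plus CYP3A4-promoter luciferase) settled 5hr, then were treated 24hr at 37C. A 3hr, 3uM-final Luciferin-IPA step preceded luminescence measurement with One-Glo.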
% is set by controls: 0 for no effect and ±100 for the full control effect.

Sequence of Progesterone receptor (Homo sapiens) (P06401 whole entry, looked up): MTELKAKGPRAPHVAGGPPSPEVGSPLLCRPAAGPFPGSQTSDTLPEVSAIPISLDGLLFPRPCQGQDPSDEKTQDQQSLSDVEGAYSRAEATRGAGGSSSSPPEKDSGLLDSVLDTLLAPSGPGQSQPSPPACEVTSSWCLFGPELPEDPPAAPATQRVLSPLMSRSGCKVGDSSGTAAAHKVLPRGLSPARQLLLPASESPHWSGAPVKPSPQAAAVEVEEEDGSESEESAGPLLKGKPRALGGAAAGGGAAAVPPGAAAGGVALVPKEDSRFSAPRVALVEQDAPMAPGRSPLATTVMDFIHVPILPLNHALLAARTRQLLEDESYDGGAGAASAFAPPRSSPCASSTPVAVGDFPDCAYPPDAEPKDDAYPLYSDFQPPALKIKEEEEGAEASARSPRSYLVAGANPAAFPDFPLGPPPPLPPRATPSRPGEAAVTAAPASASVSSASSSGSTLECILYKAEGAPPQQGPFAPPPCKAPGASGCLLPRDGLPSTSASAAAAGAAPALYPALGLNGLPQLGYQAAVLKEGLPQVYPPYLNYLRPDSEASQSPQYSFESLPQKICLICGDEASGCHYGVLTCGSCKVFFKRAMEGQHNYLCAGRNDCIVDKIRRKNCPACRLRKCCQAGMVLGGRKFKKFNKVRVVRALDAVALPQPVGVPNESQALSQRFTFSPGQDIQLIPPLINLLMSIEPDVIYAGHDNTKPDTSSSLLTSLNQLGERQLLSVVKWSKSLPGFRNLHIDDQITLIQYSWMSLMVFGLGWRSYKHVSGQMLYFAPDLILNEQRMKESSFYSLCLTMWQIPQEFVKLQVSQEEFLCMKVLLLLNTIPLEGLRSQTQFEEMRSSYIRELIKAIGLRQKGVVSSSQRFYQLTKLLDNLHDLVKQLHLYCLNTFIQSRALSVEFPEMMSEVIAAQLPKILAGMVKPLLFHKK
Sequence of Thyrotropin receptor (Homo sapiens) (P16473 whole entry, looked up): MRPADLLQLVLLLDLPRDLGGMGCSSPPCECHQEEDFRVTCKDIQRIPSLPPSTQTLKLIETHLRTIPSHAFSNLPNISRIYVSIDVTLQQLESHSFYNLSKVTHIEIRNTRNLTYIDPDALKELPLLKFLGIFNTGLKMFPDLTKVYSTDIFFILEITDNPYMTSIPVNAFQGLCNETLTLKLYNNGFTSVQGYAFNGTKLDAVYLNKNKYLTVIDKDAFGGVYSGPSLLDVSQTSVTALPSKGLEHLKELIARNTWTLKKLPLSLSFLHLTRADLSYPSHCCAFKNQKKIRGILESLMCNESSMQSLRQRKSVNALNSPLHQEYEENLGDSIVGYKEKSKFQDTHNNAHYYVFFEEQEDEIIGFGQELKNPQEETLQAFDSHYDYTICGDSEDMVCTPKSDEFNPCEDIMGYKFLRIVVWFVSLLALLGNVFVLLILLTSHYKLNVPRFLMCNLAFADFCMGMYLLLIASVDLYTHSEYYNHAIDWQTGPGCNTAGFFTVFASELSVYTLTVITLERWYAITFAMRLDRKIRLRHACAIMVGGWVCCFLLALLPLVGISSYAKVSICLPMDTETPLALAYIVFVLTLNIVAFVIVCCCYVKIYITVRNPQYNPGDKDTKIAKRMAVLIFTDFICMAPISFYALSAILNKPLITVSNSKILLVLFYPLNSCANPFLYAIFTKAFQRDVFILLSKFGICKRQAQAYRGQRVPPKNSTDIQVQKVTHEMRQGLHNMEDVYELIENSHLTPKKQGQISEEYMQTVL
Sequence of Thyrotropin-releasing hormone receptor (Homo sapiens) (P34981 whole entry, looked up): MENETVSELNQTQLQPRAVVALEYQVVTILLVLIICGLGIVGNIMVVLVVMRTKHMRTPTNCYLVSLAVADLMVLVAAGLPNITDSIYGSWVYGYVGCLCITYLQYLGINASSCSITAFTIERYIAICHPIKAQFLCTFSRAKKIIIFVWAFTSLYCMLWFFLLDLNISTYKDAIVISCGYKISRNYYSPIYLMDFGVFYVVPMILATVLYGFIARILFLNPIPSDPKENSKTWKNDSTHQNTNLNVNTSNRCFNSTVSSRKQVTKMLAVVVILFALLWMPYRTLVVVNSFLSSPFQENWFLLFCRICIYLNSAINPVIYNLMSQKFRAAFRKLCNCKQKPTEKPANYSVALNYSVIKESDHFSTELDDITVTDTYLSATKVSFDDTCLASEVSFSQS
Sequence of Nuclear receptor subfamily 1 group I member 2 (Rattus norvegicus) (Q9R1A7 whole entry, looked up): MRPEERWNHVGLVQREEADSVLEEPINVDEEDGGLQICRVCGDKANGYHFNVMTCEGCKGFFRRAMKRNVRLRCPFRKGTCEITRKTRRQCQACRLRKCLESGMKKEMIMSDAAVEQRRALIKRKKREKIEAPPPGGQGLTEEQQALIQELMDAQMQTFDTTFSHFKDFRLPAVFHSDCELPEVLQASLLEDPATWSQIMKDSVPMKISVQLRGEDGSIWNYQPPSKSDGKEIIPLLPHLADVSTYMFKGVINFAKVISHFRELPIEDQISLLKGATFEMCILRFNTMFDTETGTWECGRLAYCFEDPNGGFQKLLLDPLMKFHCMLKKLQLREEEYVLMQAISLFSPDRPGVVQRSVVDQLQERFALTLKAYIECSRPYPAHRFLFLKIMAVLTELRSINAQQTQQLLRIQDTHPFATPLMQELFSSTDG
Sequence of Nuclear receptor subfamily 1 group I member 2 (Homo sapiens) (O75469 whole entry, looked up): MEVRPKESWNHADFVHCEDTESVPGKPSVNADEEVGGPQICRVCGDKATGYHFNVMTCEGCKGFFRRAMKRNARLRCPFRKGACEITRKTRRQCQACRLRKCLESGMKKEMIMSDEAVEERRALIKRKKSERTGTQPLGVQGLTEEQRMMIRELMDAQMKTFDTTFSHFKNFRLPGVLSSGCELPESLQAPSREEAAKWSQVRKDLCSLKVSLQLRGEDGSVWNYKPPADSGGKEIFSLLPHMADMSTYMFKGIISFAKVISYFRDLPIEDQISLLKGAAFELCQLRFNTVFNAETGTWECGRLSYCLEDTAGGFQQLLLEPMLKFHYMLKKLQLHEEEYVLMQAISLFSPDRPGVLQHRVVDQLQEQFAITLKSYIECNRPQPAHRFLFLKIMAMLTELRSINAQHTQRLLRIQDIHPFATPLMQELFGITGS

COCCOC(=O)C1=C(C)NC(C)=C(C(=O)OC(C)C)C1c1cccc([N+](=O)[O-])c1 (stereo unspecified)
inactive: outcome [1] | Potency [2] | Potency [4] | outcome [5] | outcome [6] | outcome [7] | outcome [8] | outcome [9] | Potency [10] | outcome [12]
active: Potency [3] 10.6 µM | Potency [11] 21.1 µM

OCCC(F)(F)C(F)(F)C(F)(F)C(F)(F)C(F)(F)C(F)(F)C(F)(F)C(F)(F)F
inactive: Potency [2] | Potency [13] | Potency [3] | Potency [4] | Potency [14] | outcome [5] | outcome [6] | outcome [7] | outcome [8] | outcome [9] | Potency [15] | Potency [10] | Potency [11] | outcome [12] | Potency [16]

O=C1c2cccc3c2[C@H](CCC3)CN1[C@@H]1CN2CCC1CC2
active: Potency [14] 26.6 µM
inactive: outcome [1] | Potency [13] | outcome [5] | outcome [6] | outcome [7] | outcome [8] | outcome [9] | Potency [10] | outcome [12] | Potency [17] | Potency [16] | max activation [18] -9.35% | Potency [19]

Cc1ccsc1/C=C/C1=NCCCN1C
inactive: Potency [2] | Potency [13] | Potency [3] | Potency [4] | Potency [14] | outcome [5] | outcome [6] | outcome [7] | outcome [8] | outcome [9] | Potency [15] | Potency [10] | Potency [11] | outcome [12] | Potency [16] | max activation [18] -1.84% | Potency [20] | Potency [19]

O=C1c2ccccc2C(=O)N1CCl
inactive: Potency [2] | Potency [13] | Potency [3] | Potency [4] | Potency [14] | outcome [5] | outcome [6] | outcome [7] | outcome [8] | outcome [9] | Potency [15] | Potency [10] | Potency [11] | outcome [12] | Potency [17] | Potency [16]

CC(N)C(=O)OC(C)(C)Cc1ccc(Cl)cc1 (stereo unspecified)
inactive: outcome [1] | Potency [13] | Potency [3] | outcome [5] | outcome [6] | outcome [7] | Potency [15] | Potency [10] | Potency [11] | Potency [17] | Potency [16]

COc1nccnc1NS(=O)(=O)c1ccc(N)cc1
inactive: outcome [1] | Potency [2] | Potency [4] | Potency [14] | outcome [5] | outcome [6] | outcome [8] | outcome [9] | Potency [15] | Potency [10] | Potency [11] | outcome [12] | Potency [17] | Potency [16] | max activation [18] 3.09% | Potency [20] | Potency [19]

CCC(C=O)CC
inactive: outcome [1] | Potency [2] | Potency [3] | Potency [4] | Potency [14] | outcome [5] | outcome [6] | outcome [7] | outcome [8] | outcome [9] | Potency [15] | Potency [10] | Potency [11] | outcome [12] | Potency [16]

C=C(C)C(=O)OCCNC(C)(C)C
inactive: outcome [1] | Potency [2] | Potency [13] | outcome [5] | outcome [6] | outcome [7] | outcome [8] | outcome [9] | Potency [15] | Potency [10] | Potency [11] | Potency [16]

c1ccc2c(c1)ccc1c3ccccc3ccc21
inactive: outcome [1] | Potency [2] | Potency [14] | outcome [5] | outcome [6] | outcome [7] | outcome [8] | outcome [9] | Potency [15] | Potency [10] | Potency [11] | outcome [12] | Potency [17] | Potency [16]

CCCCCCOC(=O)CC
inactive: Potency [2] | Potency [13] | Potency [3] | Potency [4] | Potency [14] | outcome [5] | outcome [6] | outcome [7] | outcome [8] | outcome [9] | Potency [10] | Potency [11] | outcome [12] | Potency [16]

CC(CC=O)CCCC(C)(C)O (stereo unspecified)
inactive: outcome [1] | Potency [2] | Potency [3] | Potency [4] | outcome [5] | outcome [7] | Potency [15] | Potency [10] | Potency [11] | outcome [12] | Potency [17] | Potency [16] | max activation [18] -1.75% | Potency [20] | Potency [19]

CC(CN)CC(C)(C)CCN (stereo unspecified)
inactive: outcome [1] | Potency [13] | Potency [3] | Potency [4] | outcome [5] | outcome [8] | outcome [9] | Potency [15] | Potency [10] | outcome [12] | Potency [17] | Potency [16]

Nc1ccc(S(=O)(=O)Nc2ccc(Cl)nn2)cc1
inactive: Potency [2] | Potency [13] | Potency [3] | Potency [4] | Potency [14] | outcome [5] | outcome [6] | outcome [7] | outcome [8] | outcome [9] | Potency [15] | Potency [10] | Potency [11] | outcome [12] | Potency [17] | Potency [16] | max activation [18] -0.0524% | Potency [20] | Potency [19]

CC(C)C(=O)OCCc1ccccc1
inactive: outcome [1] | Potency [2] | Potency [4] | Potency [14] | outcome [5] | outcome [6] | outcome [7] | outcome [8] | outcome [9] | Potency [10] | Potency [11] | outcome [12] | Potency [17] | Potency [16]

CC1=C(C(=O)O)N2C(=O)[C@@H](NC(=O)[C@H](N)c3ccc(O)cc3)[C@H]2SC1
inactive: outcome [1] | Potency [2] | Potency [13] | Potency [14] | outcome [5] | outcome [6] | outcome [7] | Potency [10] | Potency [11] | outcome [12] | Potency [17] | max activation [18] -3.3%

COc1ccc2c(c1OC)C(=O)O[C@@H]2[C@H]1c2c(cc3c(c2OC)OCO3)CCN1C
active: Potency [11] 13.3 µM | Potency [17] 15 µM | Potency [16] 11.9 µM | Potency [19] 22.4 µM
inactive: outcome [1] | Potency [13] | Potency [3] | Potency [4] | Potency [14] | outcome [5] | outcome [6] | outcome [7] | outcome [8] | outcome [9] | Potency [10] | outcome [12] | max activation [18] 8.04% | Potency [20]

CCOC(=O)c1ncn2c1CN(C)C(=O)c1cc(F)ccc1-2
inactive: outcome [1] | Potency [2] | Potency [3] | Potency [14] | outcome [5] | outcome [6] | outcome [7] | Potency [15] | Potency [10] | Potency [11] | outcome [12] | Potency [17] | Potency [16]
